Sampled rows, rich in hits. Any-hit rate of the full collection: about 2.4%.
A3G deaminase: APOBEC3G DNA deaminase inhibitors, primary screen, biochemical, fluorescence, single-stranded DNA substrate, uHTS. DNA dC->dU-editing enzyme APOBEC-3G (Homo sapiens), Q9HC16. recombinant A3G, ssDNA deamination FAM/TAMRA fluorescence. inhibition, % at 20 µM. 330,000 tested, 0.28% active;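 active = inhibition of at least 40% at 20 µM, with no more than 30% in the related APOBEC3A deaminase screen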;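 note: plate controls were DMSO wells with A3G for no effect and wells lacking A3G enzyme for full effect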
APOBEC3A inh: APOBEC3A ssDNA deaminase inhibitors, primary screen, selectivity assay for APOBEC3G inhibitor project, biochemical, FAM/TAMRA oligo cleavage fluorescence; DNA dC->dU-editing enzyme APOBEC-3A (Homo sapiens), P31941; recombinant A3A, FAM/TAMRA ssDNA deamination fluorescence; inhibition, % at 20 µM; 330,000 tested, 0.41% active;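 active = at least 40% inhibition at 20 µM here, with at most 30% in a related deaminase screen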;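 note: plate controls were A3A with DMSO for no effect and wells lacking A3A enzyme for full effect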
ADAM17 inh: ADAM17 inhibitors, primary screen, biochemical, QFRET; AID 720648, 2013; inhibition, % at 6.95 µM; 370,000 tested, 0.83% active; Disintegrin and metalloproteinase domain-containing protein 17 (Homo sapiens), P78536; recombinant ADAM17, EDANS/DABCYL FRET peptide cleavage;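 active = inhibition above the mean of compounds lying between control limits plus 3 SD, set per campaign, cut at about 8.5% in these data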;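 note: 0% = DMSO-only wells as the low control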
ADAM10 inh: human ADAM10 inhibitors, primary screen, biochemical, QFRET, HTS | AID 720582, 2013 | Disintegrin and metalloproteinase domain-containing protein 10 (Homo sapiens), O14672 | recombinant ADAM10, EDANS/DABCYL FRET peptide cleavage, 3 h | inhibition, % at 7 µM | 370,000 tested, 0.62% active;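 active = inhibition above a per-campaign cutoff equal to the mean of compounds falling between control-based bounds plus 3 SD, cut at about 20% in these data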;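 note: 0% = DMSO wells while the 100% control is not disclosed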
Target sequence (O14672 214-748 limits assumed): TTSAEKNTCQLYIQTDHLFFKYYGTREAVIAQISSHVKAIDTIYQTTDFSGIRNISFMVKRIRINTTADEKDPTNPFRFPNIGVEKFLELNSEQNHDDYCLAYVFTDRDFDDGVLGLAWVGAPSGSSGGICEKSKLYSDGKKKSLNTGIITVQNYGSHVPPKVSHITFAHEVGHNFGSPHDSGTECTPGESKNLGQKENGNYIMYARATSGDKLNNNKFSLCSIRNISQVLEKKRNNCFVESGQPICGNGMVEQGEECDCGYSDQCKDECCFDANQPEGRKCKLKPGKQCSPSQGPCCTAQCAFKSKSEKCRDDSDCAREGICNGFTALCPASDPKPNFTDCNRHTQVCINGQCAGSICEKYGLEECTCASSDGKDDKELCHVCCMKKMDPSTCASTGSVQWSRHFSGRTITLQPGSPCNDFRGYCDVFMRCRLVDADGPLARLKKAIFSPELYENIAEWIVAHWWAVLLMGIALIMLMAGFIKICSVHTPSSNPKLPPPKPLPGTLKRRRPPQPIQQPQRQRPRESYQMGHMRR
NRP1-CendR mod: modulators of CendR peptide binding to NRP-1, primary screen, biochemical, fluorescence polarization, uHTS; AID 602438, 2012; inhibition, % at 25 µM; 360,000 tested, 0.85% active; FAM-RPARPAR peptide binding to NRP-1; Neuropilin-1 (Homo sapiens), O14786;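 active = inhibition or corrected inhibition above about 18%, plus a signal ratio from 0.5 to 1.5, limit read from the data, passing the limit was not always enough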
ADAM10 confirm: human ADAM10 inhibitors, confirmation, biochemical, QFRET, triplicate; shares compounds with ADAM10 inh; ADAM10 QFRET peptide cleavage, EDANS fluorescence; inhibition, % at 6.95 µM; 2,100 tested, 1% active;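 active = inhibition above about 20% chosen separately for each screening run, limit read from the data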;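 note: 0% = DMSO wells and 100% = marimastat wells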
ADAM17 ctr: ADAM17 inhibitors, counter-screen for ADAM10 exosite inhibitor project, biochemical, QFRET, high throughput. shares compounds with ADAM10 inh. ADAM17 QFRET peptide cleavage, EDANS fluorescence. inhibition, % at 6.95 µM. 2,100 tested, 0.5% active;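 active = mean triplicate inhibition above the solvent-only control wells' mean plus 3 SD, cut at about 12% in these data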;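 note: 0% = DMSO wells and 100% = marimastat wells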
ADAM10 counter: ADAM10 inhibitors, counter-screen for ADAM17 exosite inhibitor project, biochemical, FRET, human ADAM10 | shares compounds with ADAM17 inh | recombinant ADAM10, EDANS/DABCYL FRET peptide cleavage, 3 h | inhibition, % at 6.95 µM | 2,900 tested, 47% active | AID 743256, 2014;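 active = mean inhibition over the triplicate runs exceeds the activity threshold set in the earlier primary screen, cut at about 20% in these data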;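 note: 0% = DMSO wells and 100% = marimastat wells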
ADAM17 confirm: ADAM17 inhibitors, hit retest, confirmation, biochemical, QFRET peptide cleavage. inhibition, % at 6.95 µM. 2,900 tested, 65% active. AID 743257, 2014. shares compounds with ADAM17 inh. recombinant ADAM17, EDANS/DABCYL QFRET peptide cleavage;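 active = mean inhibition across replicates above the hit cutoff set in the primary screen, cut at about 8.5% in these data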;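 note: 0% = DMSO wells and 100% = marimastat wells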
Active calls of the source: *.

Screening COc1ccc(-n2c(SCC(=O)c3ccc4ccccc4c3)nnc2-c2ccccc2)cc1 returned ADAM17 inh 2 and ADAM10 inh 4.
`CCC[C@H]1CN(c2ccc(Br)cc2)C(=O)[C@@H]1CC(=O)Nc1ccccc1` gave ADAM17 inh 18*, ADAM10 inh 24*, NRP1-CendR mod 3, ADAM10 confirm 0, ADAM17 ctr 0, ADAM10 counter 20* and ADAM17 confirm 4.
For CCOc1ccc(CCNC(=O)c2ccc(Oc3ccccc3)cc2)cc1OCC the results were ADAM17 inh -3 and ADAM10 inh -4.
`COc1ccc(-n2c(=S)[nH]c3cc(C(=O)NCc4ccccc4)ccc3c2=O)c(OC)c1` gave A3G deaminase -5, APOBEC3A inh -1, ADAM17 inh 9.0*, ADAM10 inh 24*, NRP1-CendR mod 6, ADAM10 confirm 1, ADAM17 ctr 1, ADAM10 counter 12 and ADAM17 confirm 10*.
O=S(=O)(c1ccc(NC(=S)Nc2ccccc2)cc1)N1CCOCC1 was read as A3G deaminase -4, APOBEC3A inh -1, ADAM17 inh -4, ADAM10 inh 2 and NRP1-CendR mod 16.
`Cc1cccc(-c2n[nH]c(=S)n2/N=C/C=C/c2ccco2)c1` gave A3G deaminase 54, APOBEC3A inh 52, ADAM17 inh 1, ADAM10 inh -6 and NRP1-CendR mod -30.
`CN(CC(=O)Nc1cccc(F)c1)CC(=O)Nc1cccc(S(=O)(=O)N2CCCCCC2)c1` gave A3G deaminase -5, APOBEC3A inh 2, ADAM17 inh 16*, ADAM10 inh 36*, NRP1-CendR mod -4, ADAM10 confirm 1, ADAM17 ctr 0, ADAM10 counter 23* and ADAM17 confirm 14*.
For CCOc1ccc(/C=N/NC(=O)c2c(C)n(C)c3ccc(OC)cc23)cc1 the results were A3G deaminase -3, APOBEC3A inh 3, ADAM17 inh 3, ADAM10 inh 2 and NRP1-CendR mod -3.
For CC(C)C1C(=O)N(Cc2cn(CCC3OCCO3)nn2)CCS(=O)(=O)N1Cc1ccc(-c2ccccc2Cl)cc1 (centres undefined) the results were ADAM17 inh 6, ADAM10 inh 4 and NRP1-CendR mod 9.
For CCNC(=O)N1C[C@H]2CON(C)[C@H]2C[C@H]1c1ccc(N2CCCCC2)cc1 the results were ADAM17 inh -5 and ADAM10 inh -14.
For COCC(=O)Nc1cccc(C(F)(F)F)c1 the results were A3G deaminase -4, APOBEC3A inh -2, ADAM17 inh -3, ADAM10 inh -4 and NRP1-CendR mod -6.
Cc1ccc(NS(=O)(=O)c2ccc(Cl)c(NC(=S)NC(=O)C3CCCCC3)c2)cc1Cl was read as A3G deaminase -12, APOBEC3A inh -4, ADAM17 inh 13*, ADAM10 inh 27*, NRP1-CendR mod 14, ADAM10 confirm 16, ADAM17 ctr 5, ADAM10 counter 46* and ADAM17 confirm 27*.
`CCOc1ccc(CCN2C(=S)N([C@@H](Cc3ccc(O)cc3)CN3CCC[C@@H]3CN3C(=S)NC[C@@H]3CC(C)C)C[C@@H]2Cc2ccc(O)cc2)cc1` gave ADAM17 inh 9.8*, ADAM10 inh 23*, NRP1-CendR mod 15, ADAM10 confirm 11, ADAM17 ctr 3, ADAM10 counter 47* and ADAM17 confirm 24*.
`CCCN1CCCCC(NC(=O)COCc2ccccc2)C1=O` (centres undefined) gave ADAM17 inh -5 and ADAM10 inh -2.
Screening O=C(CNc1ccc(C(F)(F)F)cc1)Nc1cccc(S(=O)(=O)N2CCCCC2)c1 returned ADAM17 inh 9.8*, ADAM10 inh 22*, NRP1-CendR mod -3, ADAM10 confirm 7, ADAM17 ctr 2, ADAM10 counter 54* and ADAM17 confirm 27*.
`Cc1cc(C)n(Cc2ccc(NC(=O)c3ccc(COc4ccccc4Br)cc3)cc2)n1` gave A3G deaminase 1, APOBEC3A inh 5, ADAM17 inh 11*, ADAM10 inh 29*, NRP1-CendR mod 3, ADAM10 confirm 10, ADAM17 ctr 4, ADAM10 counter 17 and ADAM17 confirm 12*.
`O=C(Nc1nc2ccc(F)cc2s1)C1CCN(S(=O)(=O)c2cc([N+](=O)[O-])ccc2Cl)CC1` gave A3G deaminase 0, APOBEC3A inh 29, ADAM17 inh 8.8*, ADAM10 inh 21*, NRP1-CendR mod -6, ADAM10 confirm 5, ADAM17 ctr 2, ADAM10 counter 15 and ADAM17 confirm 13*.
Screening Cc1ccc(-c2ccc(CN3C(C(C)C)C(=O)N(Cc4cn(CC5CCCCC5)nn4)CCS3(=O)=O)cc2)cc1 (centres undefined) returned ADAM17 inh 4, ADAM10 inh 6 and NRP1-CendR mod 4.
For O=S(=O)(NC1=NCCCCC1)c1ccc(Cl)cc1 the results were A3G deaminase -3, APOBEC3A inh -2, ADAM17 inh -3, ADAM10 inh 12 and NRP1-CendR mod 6.
Cc1ccc(S(=O)(=O)N(CCCO)CC(O)CON=C2c3ccccc3-c3ccccc32)cc1 (centres undefined) was read as A3G deaminase 7, APOBEC3A inh -1, ADAM17 inh 19*, ADAM10 inh 35*, NRP1-CendR mod 24, ADAM10 confirm 7, ADAM17 ctr 3, ADAM10 counter 19 and ADAM17 confirm 12*.
Screening Cc1ccc(NS(=O)(=O)c2ccc(NC(=O)CN(c3cc([N+](=O)[O-])ccc3C)S(C)(=O)=O)cc2)c(C)c1 returned A3G deaminase -4, APOBEC3A inh -2, ADAM17 inh 11*, ADAM10 inh 21*, NRP1-CendR mod 8, ADAM10 confirm 4, ADAM17 ctr 1, ADAM10 counter 54* and ADAM17 confirm 28*.

From PubChem
